# Assay results taken from PubChem BioAssay AID651768 (National Center for Advancing Translational Sciences (NCATS), 2012).
# About 1,700 (0.47%) of roughly 360,000 compounds were called active. About 2% were inconclusive and are not listed. Many of the other results were omitted from the sample, so actives are more common in it than they were. A number with no mark means an inactive call. Calls come from the whole dose curve; as a rule, active = well fitted inhibition curve with a large enough effect; inconclusive = small, poorly fitted or top-dose-only effect; inactive = no such curve, though single readings can be large or run the other way.
# Target: Bifunctional 3'-5' exonuclease/ATP-dependent helicase WRN (Homo sapiens) (UniProt Q14191)
# Sequence (Q14191 whole entry, looked up): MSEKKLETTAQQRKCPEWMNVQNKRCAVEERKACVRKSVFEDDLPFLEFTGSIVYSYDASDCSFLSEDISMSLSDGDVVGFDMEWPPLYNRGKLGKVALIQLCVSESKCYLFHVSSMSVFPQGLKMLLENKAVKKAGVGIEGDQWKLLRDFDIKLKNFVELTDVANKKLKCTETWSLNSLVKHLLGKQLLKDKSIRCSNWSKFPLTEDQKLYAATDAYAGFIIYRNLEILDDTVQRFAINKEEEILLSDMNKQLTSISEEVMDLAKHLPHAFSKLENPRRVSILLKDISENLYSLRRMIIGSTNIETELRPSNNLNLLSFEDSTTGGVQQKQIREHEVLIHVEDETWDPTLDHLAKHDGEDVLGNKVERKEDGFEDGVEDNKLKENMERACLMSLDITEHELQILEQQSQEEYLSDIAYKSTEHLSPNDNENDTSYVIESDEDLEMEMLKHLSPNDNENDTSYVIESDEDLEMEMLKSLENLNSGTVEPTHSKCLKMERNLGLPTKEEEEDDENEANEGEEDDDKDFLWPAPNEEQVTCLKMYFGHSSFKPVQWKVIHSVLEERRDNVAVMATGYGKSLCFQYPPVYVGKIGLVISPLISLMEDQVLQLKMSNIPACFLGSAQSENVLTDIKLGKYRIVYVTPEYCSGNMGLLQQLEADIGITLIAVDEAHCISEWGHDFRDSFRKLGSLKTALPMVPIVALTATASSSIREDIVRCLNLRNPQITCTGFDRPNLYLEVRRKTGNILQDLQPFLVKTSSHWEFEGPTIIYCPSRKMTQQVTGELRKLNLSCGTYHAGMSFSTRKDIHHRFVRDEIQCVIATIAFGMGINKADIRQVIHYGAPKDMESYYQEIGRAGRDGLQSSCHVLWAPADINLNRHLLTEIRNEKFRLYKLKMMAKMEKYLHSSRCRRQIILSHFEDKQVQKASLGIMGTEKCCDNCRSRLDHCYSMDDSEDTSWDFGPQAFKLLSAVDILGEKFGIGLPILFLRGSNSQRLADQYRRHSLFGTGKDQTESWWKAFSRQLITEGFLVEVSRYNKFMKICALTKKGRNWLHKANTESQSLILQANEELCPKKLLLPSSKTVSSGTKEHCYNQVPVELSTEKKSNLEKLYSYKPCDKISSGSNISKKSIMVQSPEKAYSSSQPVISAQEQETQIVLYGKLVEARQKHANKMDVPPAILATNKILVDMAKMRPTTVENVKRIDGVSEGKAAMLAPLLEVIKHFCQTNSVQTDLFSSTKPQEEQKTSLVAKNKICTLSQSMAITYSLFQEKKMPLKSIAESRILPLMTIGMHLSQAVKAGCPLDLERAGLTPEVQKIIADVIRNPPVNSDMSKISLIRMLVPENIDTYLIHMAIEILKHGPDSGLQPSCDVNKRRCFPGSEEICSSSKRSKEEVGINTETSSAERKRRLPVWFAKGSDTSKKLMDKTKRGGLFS
# Assay: qHTS for Inhibitors of WRN Helicase; note: nearly all actives have a fitted effect of over 55% in size
# Conditions: WRN helicase unwinding, fluorescent forked duplex, kinetic; series mostly up to 114 µM; activity change, negative = inhibition: at the top concentration
# Method in brief: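 Screening of the MLSMR collection measured strand separation of a quenched forked DNA duplex (100 nM) by 20 nM WRN with 2 mM ATP, all final. Compounds were preincubated with enzyme 15 min at room temperature.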
# % is set by controls: 0 for no effect and ±100 for the full control effect; potency is the fitted concentration of half-maximal effect.
Compound,"activity change, negative = inhibition",Potency
O=C(N/N=C/c1sc(N2CCCCC2)nc1-c1cccs1)c1cccnc1,-17.8%,–
C[C@H]1CN([C@@H](C)CO)C(=O)CCCn2nncc2CO[C@@H]1CN(C)S(=O)(=O)c1cccc(C#N)c1,-1.02%,–
COC1=CCC2([N+](=O)[O-])CN(CC(=O)O)CC1([N+](=O)[O-])C2 (stereo not drawn),-3%,–
O=C(O)CSc1ccc(S(=O)(=O)N2CCCC2)cn1,2.34%,–
Nc1[nH]c(=S)nc2nc(-c3ccccc3)c(-c3ccccc3)nc12,-29.2%,–
CC(C)c1ccc2c(c1)c(SC(C)(C)C)c(CC(C)(C)C(=O)O)n2Cc1ccc(Cl)cc1,–,50.1 µM (active)
CCOP1(=O)C=C(C(C)(C)C)OC1c1ccc(F)cc1 (stereo not drawn),2.89%,–
CCCCCCc1cc2cc(-c3nnc(-c4ccccc4)o3)c(=O)oc2cc1O,–,56.2 µM (active)
Cc1ccc(NC(=O)OCCNC(=O)c2ccncc2)cc1,-1.82%,–
CCCCN(CC)CCNC(=O)c1[nH]c(C)c(C(C)=O)c1C,-4.24%,–
O=C(CNS(=O)(=O)c1ccc(Br)s1)NCc1ccc2c(c1)OCO2,4.96%,–
CCN(C(=O)COC(=O)/C=C/c1nc2ccccc2s1)C1CCS(=O)(=O)C1 (stereo not drawn),-4.22%,–
CC1=CC2=NC(=O)CC(C)(C(=O)N(CC(=O)NC(C)(C)C)Cc3ccccc3)N2C=C1 (stereo not drawn),-0.725%,–
NCCN1CCN2C(=O)CN(C(=O)c3ccccc3)CC12 (stereo not drawn),-9.08%,–
COc1ccccc1Cc1c(-c2ccc(Cl)cc2)nc2c3ccccc3ccn12,0.986%,–
CCc1nc2ccc(C(=O)NCc3ccc(OC)cc3)cn2c1N(CC)Cc1cccc(Br)c1,-8.24%,–
Cc1cc(=O)oc2cc(OC(C)C(=O)NCCc3ccc(S(N)(=O)=O)cc3)ccc12 (stereo not drawn),6.34%,–
CCc1ccccc1NC(=O)CN(c1ccc(OC)cc1OC)S(=O)(=O)c1ccccc1[N+](=O)[O-],-11.4%,–
C/C(CC(O)(/C=N/O)c1ccccc1)=N\O (stereo not drawn),3.21%,–
CCc1ccc2nc3sc(C(=O)Nc4nnc(CC)s4)c(N)c3cc2c1,–,22.4 µM (active)
CN1CCN(c2ccc(NC(=O)c3cc(Cl)c4c(c3)OCCO4)cc2)CC1,-10.8%,–
COc1cccc2c1C(=O)c1c(O)c3c(c(O)c1C2=O)CC(O)(C(C)=NNC(=O)c1ccc(Cl)c(Cl)c1)CC3OC1CC(N)C(O)C(C)O1 (stereo not drawn),–,31.6 µM (active)
CCN(CC)C(=O)C1=C(C)N(Cc2ccc(OC)cc2)C(=O)C(CC(=O)NCc2ccco2)C1 (stereo not drawn),0.799%,–
O=C(c1cc2cc(Br)cc(Br)c2oc1=O)N1CCOCC1,18.6%,–
CC1CCCN(C(=O)c2ccc3c(c2)C(=O)N(CCC2=CCCCC2)C3=O)C1 (stereo not drawn),0.2%,–
C#CCOCCOCCOCCNc1nc(N2CCN(C(=O)CCCCCCCCCCNC(=O)Cn3cc(CCCCCN)nn3)CC2)nc(N2CCN(C(=O)CCCCCCCCCCNC(=O)[C@H](CO)n3cc(CCCSC)nn3)CC2)n1,–,31.6 µM (active)
C=C(C)C(=O)Nc1cccc(C2=NOC3(C2)C[C@H](C(N)=O)N(C(=O)C(c2ccccc2)c2ccccc2)C3)c1 (stereo partly drawn),–,50.1 µM (active)
C/C=C\C=C\C(=O)N1CC2(CC(c3cccc(NC(=O)/C(C)=C\C)c3)=NO2)C[C@H]1C(N)=O (stereo partly drawn),-13.3% [at 11.6 µM],–
